Screening data as filed in PubChem.
Sampled rows, rich in hits. Any-hit rate of the full collection: about 11%.
hNpr1 antagonist – blocks ANP-stimulated signaling of human Npr1 receptor. P16066. HEK293 hNpr1 GloSensor cGMP, ANP-stimulated luminescence. Potency, µM (highest dose often 46.3 µM), most hits filed as inhibitors. actives 1.6% (n = 76,000); calls by dose curve; also: nearly all actives have a fitted effect of over 60% in size
Target sequence (P16066 whole entry, looked up): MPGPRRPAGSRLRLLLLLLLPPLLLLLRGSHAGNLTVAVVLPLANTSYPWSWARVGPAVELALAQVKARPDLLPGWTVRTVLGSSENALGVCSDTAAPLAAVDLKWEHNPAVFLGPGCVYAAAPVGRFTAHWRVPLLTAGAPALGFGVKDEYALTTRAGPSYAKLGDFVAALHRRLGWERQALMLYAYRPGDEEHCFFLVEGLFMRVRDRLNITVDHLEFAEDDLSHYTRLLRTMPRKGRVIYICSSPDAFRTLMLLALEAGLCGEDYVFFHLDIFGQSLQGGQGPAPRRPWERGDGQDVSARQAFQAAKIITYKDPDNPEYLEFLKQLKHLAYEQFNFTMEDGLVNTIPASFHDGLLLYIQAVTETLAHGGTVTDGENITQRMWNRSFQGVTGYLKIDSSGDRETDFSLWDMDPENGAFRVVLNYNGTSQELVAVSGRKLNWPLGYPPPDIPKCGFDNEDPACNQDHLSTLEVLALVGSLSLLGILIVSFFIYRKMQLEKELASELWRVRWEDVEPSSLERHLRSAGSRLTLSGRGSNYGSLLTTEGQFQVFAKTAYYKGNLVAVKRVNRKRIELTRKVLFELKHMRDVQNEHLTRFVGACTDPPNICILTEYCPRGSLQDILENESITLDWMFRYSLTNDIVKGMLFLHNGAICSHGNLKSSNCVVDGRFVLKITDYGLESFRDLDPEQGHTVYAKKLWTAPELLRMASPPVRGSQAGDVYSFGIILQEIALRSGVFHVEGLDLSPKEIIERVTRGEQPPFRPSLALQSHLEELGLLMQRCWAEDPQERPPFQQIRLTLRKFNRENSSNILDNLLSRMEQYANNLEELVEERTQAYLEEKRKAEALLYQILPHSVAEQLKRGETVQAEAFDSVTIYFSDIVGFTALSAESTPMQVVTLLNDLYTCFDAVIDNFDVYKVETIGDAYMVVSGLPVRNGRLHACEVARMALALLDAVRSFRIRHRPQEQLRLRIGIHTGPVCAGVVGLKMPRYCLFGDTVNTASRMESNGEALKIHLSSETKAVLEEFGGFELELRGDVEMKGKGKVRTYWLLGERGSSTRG
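Compound pre-incubated 30 min at room temperature on GloSensor-loaded HEK293 cells stably carrying hNpr1 and the pGS-40F cGMP biosensor. Stimulation uses hNppA at 0.1 nM final; luminescence is taken at baseline and 20 min post-agonist.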
HEK cytotox – kills HEK 293 cells; HEK 293 viability, ATP luminescence (CellTiter-Glo), 48-72 h; actives 6.6% (n = 94,000); Potency, µM (titrated, usually from 115 µM), actives largely listed as inhibitors; also: nearly all actives have a fitted effect of over 60% in size
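CellTiter-Glo luminescence (cellular ATP) was read after 48 or 72 hr of compound exposure at 37 degree Celsius. Cells were HEK 293 plated at 250 cells/well.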
NIH3T3 tox – cytotoxic compounds in NIH 3T3 cells | NIH 3T3 viability, CellTiter-Glo ATP luminescence, 48-72 h | Potency, µM (doses to about 96.7 µM), usual class: inhibitors | actives 4.3% (n = 94,000) | AID 1345082; also: nearly all actives have a fitted effect of over 55% in size
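Mouse fibroblast NIH 3T3 cells, 400 per well, received compound via pintool and were incubated for 48 or 72 hr prior to CellTiter-Glo ATP luminescence measurement.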
Luciferase inh – blocks purified firefly luciferase enzyme activity; P08659; purified P. pyralis luciferase, luminescence, biochemical; Potency, µM (top dose mostly 115 µM), hits mostly inhibitors; actives 2.5% (n = 76,000); also: nearly all actives have a fitted effect of over 65% in size
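Biochemical qHTS: compound (6-point titration) added to 10uM D-luciferin plus 10uM ATP in Tris acetate pH 7.5 buffer with Mg, Tween-20 and BSA, then purified enzyme at 10nM; light output imaged.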
Large screens that a line does not name were inactive; ! = a repeat was not active. Unless noted, calls follow the shape of the dose curve; as a rule, active = well fitted curve in the direction sought with a large enough effect; inconclusive = small, poorly fitted or top-dose-only effect, or another doubt; inactive = no such curve, though single readings can be large; an effect the other way counts as inactive or inconclusive.

CN(Cc1cc(C[C@@H]2C[C@H](NC(=O)C(C)(C)C)C2(C)C)no1)c1ccccc1	hNpr1 antagonist inconclusive, HEK cytotox 89µM, NIH3T3 tox inconclusive
COc1cccc(CN2C(=O)OC3(CCN(C(=O)Cc4ccccn4)CC3)C2(C)c2cccnc2)c1 (centres undefined)	NIH3T3 tox 35.5µM
Cc1ccc(C(=O)N2CCN(c3cc(-c4ccccc4)[nH]n3)CC2)cc1	hNpr1 antagonist inconclusive, HEK cytotox inconclusive, NIH3T3 tox inconclusive
O=C(Nc1ccccc1F)C1c2ccccc2C(=O)N(Cc2ccccc2)C12CCCC2 (centres undefined)	HEK cytotox inconclusive, NIH3T3 tox inconclusive
COc1ccc(-n2nc(C3CCN(Cc4ccc(C)cc4)CC3)[nH]c2=O)cc1	HEK cytotox 40µM!, NIH3T3 tox inconclusive
COc1ccc(NC(=O)NC[C@H]2Cn3cc(-c4ccc(C)cc4)nc3CO2)cc1	HEK cytotox inconclusive, NIH3T3 tox inconclusive
COc1ccc(NC(=O)c2cc3n(n2)CC(c2ccc4c(c2)OCO4)OC3)cc1OC (centres undefined)	HEK cytotox inconclusive
COCCn1cc2c3c(cccc31)CN(C(=O)c1ccc(C)c(C)c1)CC2	HEK cytotox inconclusive, NIH3T3 tox inconclusive
COc1ccc(-c2ccc(C(=O)NCc3ccccc3F)cc2)nn1	HEK cytotox 112µM, NIH3T3 tox inconclusive (no result: hNpr1 antagonist, Luciferase inh)
Clc1ccc(-c2cnc3n2C[C@H](CNCc2cccnc2)OC3)cc1	HEK cytotox inconclusive, NIH3T3 tox inconclusive
Cn1cc(CN2CCN(c3cnccn3)CC2)c(-c2ccc(C3CCCCC3)cc2)n1	HEK cytotox 25µM, NIH3T3 tox 79µM, Luciferase inh 22µM
OCC1CN(c2ncccn2)CC12CCN(Cc1cccc3[nH]ccc13)CC2 (centres undefined)	HEK cytotox 79µM, NIH3T3 tox inconclusive
COc1ccc(-c2cc(C(=O)N3CCN(C(C)=O)CC3)c3cnn(C)c3n2)cc1	none (no result: hNpr1 antagonist, Luciferase inh)
COc1cccc(NC(=O)[C@@H]2C[C@@H](c3cccc(C(F)(F)F)c3)N(CC3CCOCC3)C2)c1	HEK cytotox inconclusive, NIH3T3 tox inconclusive
Cc1cc(Cl)ccc1-c1ccccc1C=O	HEK cytotox inconclusive, NIH3T3 tox 112µM (no result: hNpr1 antagonist, Luciferase inh)
O=C(COc1ccccc1)N1CCCCC1c1nc(CCOCC2CCOCC2)no1 (centres undefined)	HEK cytotox inconclusive (no result: hNpr1 antagonist, Luciferase inh)
Cn1cccc1C(=O)N1CCN(c2cc(-c3ccc(Cl)cc3)[nH]n2)CC1	HEK cytotox inconclusive, NIH3T3 tox inconclusive
COc1cccc(-c2ccc(C(=O)N3CCC(C(=O)N4CCOCC4)CC3)cc2)c1	none (no result: hNpr1 antagonist, Luciferase inh)
O=C(NCCn1cccc1-c1nc(-c2ccc3c(c2)OCO3)no1)c1ccc2c(c1)OCO2	Luciferase inh 10µM
Cc1cnc(CCNC(=O)Cc2ccccc2)n1CC1CC1	none
Cc1cn2nc(C(=O)NC3CCCCCC3)cc2c(N2CCSCC2)n1	HEK cytotox 45µM, NIH3T3 tox inconclusive
CC(C)C(=O)N1CCN(c2nccc(Nc3ccccc3Cl)n2)CC1	HEK cytotox 39.8µM, NIH3T3 tox inconclusive (no result: hNpr1 antagonist, Luciferase inh)
O=C(NCc1ccccc1)C1CCCN(Cc2cccc(-c3cccs3)c2)C1 (centres undefined)	HEK cytotox inconclusive, NIH3T3 tox 32µM (no result: hNpr1 antagonist, Luciferase inh)
CC(C)(C)c1ccc(C(=O)NCc2nnc3c(-c4nc(C5CC5)no4)cccn23)cc1	HEK cytotox inconclusive, NIH3T3 tox inconclusive, Luciferase inh 16µM
C#CCNC(=O)c1ccc2nnc(C3CCOCC3)n2c1	none (no result: hNpr1 antagonist, Luciferase inh)
Cc1nccc(N2CCC(COc3ccc4c(cnn4CC[S+](C)(=O)[O-])c3)CC2)n1	hNpr1 antagonist inconclusive, HEK cytotox inconclusive, NIH3T3 tox inconclusive
CNC(=O)c1cc(-c2cnn(C)c2)cc2c1OCCN2Cc1cccnc1	NIH3T3 tox 40µM
CC(C)CNc1ccc2c(n1)C(C)(C(=O)NC1CCN(C)CC1)CN(Cc1ccccc1)C2 (centres undefined)	HEK cytotox inconclusive, NIH3T3 tox 31.6µM
COc1ccc(-c2nc(Cn3c(-c4cccc(Cl)c4)nc(C)c(CCO)c3=O)c(C)o2)cc1	none
COc1ccc(CCNC(=O)c2c(C)noc2-c2ccc(OC(F)(F)F)cc2)cc1	HEK cytotox 50µM
CN1CC2(CCCN(CC3CC3)C2)c2cc(C(=O)NCCc3ccccc3)ccc21 (centres undefined)	HEK cytotox inconclusive, NIH3T3 tox 79µM
